Test results from PMC4336329 (PLoS ONE, 2015).
Among all 310,000 compounds or so, about 14,000 (4.5%) showed an effect of 50% or more. Effects have a minus sign here. The entries come from a sample that favours strong results as a whole.

Molecular target: human ether-à-go-go-related gene (hERG) potassium channel (human, UniProt Q12809)
Assay: primary screen, population patch clamp on CHO cells stably expressing hERG; higher = less effect of the substance
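Further: peak tail current of the secondary pulse compared with the same well before compound.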

Sequence of human ether-à-go-go-related gene (hERG) potassium channel (Q12809 whole entry, looked up): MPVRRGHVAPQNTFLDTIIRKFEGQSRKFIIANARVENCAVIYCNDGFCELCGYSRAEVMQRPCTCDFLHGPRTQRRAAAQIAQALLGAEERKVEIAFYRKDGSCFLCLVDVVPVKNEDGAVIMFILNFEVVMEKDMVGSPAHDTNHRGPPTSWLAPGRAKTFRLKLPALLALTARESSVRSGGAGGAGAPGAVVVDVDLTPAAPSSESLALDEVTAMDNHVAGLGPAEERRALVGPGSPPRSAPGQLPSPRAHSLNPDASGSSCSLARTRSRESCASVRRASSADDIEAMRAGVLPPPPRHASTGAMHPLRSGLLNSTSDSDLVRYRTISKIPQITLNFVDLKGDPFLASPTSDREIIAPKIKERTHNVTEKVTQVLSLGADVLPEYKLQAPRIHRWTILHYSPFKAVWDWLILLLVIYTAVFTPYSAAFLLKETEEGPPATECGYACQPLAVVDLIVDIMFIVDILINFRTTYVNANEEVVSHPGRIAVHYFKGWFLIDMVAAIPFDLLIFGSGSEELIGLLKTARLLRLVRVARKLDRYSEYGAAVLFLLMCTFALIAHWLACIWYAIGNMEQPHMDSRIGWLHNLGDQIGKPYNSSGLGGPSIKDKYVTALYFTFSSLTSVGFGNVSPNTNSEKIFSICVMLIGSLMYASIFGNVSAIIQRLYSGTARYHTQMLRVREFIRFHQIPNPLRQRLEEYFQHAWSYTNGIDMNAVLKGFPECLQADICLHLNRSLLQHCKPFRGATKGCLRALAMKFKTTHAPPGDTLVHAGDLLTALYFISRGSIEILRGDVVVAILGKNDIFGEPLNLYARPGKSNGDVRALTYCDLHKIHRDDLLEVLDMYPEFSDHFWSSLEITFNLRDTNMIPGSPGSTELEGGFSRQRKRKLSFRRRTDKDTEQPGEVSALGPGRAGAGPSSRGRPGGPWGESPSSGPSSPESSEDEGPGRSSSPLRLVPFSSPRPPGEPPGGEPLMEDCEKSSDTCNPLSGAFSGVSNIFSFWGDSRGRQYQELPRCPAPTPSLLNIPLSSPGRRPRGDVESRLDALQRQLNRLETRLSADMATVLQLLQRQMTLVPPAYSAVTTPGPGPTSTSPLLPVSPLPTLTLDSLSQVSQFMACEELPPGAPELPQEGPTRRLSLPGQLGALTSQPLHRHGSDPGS

| Structure (SMILES) | hERG current change (%, negative = inhibition) at 10uM |
| --- | --- |
| CCOc1ccc(CN(C)CC(=O)NCc2ccc(F)cc2)cc1 | -74% |
| CN(C)CCCn1c(=O)n(C2CCCCC2)c(=O)c2c3c(sc21)CCCCC3 | -53.8% |
| CNc1oc(/C=C/c2ccccc2)nc1C#N | 8.33% |
| CCn1c(CNC(=O)c2ccccc2Br)nnc1SCC(=O)Nc1nncs1 | 3.2% |
| CN(C(=O)CN1CC=C(c2ccccc2)CC1)c1c(N)n(Cc2ccccc2)c(=O)[nH]c1=O | 25.8% |
| COc1cccc(OCCn2cccc2/C=C2/C(=N)N3OC(C)=CC3=NC2=O)c1 | -23.5% |
| CC(=O)c1cccc(NC(=O)c2ccc(Br)o2)c1 | -1.49% |
| Nc1nc(Nc2cccc(F)c2)nc(N2CCOCC2)c1[N+](=O)[O-] | -26.7% |
| CC(c1ccco1)N(C(=O)c1cccc(S(=O)(=O)N(C)C)c1)c1ccccn1 (centres unmarked) | 16% |
| CC(C)(CNC(=O)c1ccc(-c2cccc(C(F)(F)F)c2)o1)N1CCOCC1 | -76.3% |
| CSc1cccc(NC(=S)N2CCC(N(C)C3CCCCC3C)CC2)c1 (centres unmarked) | -58.2% |
| Cc1ccc(C(CCNC(C)c2cccs2)c2ccco2)cc1 (centres unmarked) | -57.1% |
| O=C(OCCOc1cccc(Cl)c1)c1cc(S(=O)(=O)N2CCOCC2)ccc1F | -14% |
| CCOc1ccccc1CNC(=O)c1nn(CC)cc1[N+](=O)[O-] | 9.07% |
| COc1ccc(OC)c(NC(=O)Cn2c(CCC(=O)O)ccc2-c2ccccc2)c1 | -5.33% |
| Cc1cc(C(=O)NC2CC(C)(C)Cc3c2cnn3-c2ccc(F)cc2)no1 (centres unmarked) | -32.8% |
| CC(=O)Nc1ccc(N(C(=O)CNC(=O)c2ccco2)C(C(=O)NC2CCCC2)c2ccco2)cc1 (centres unmarked) | 3.72% |
| Cc1ccc(-c2nc(CN3CCCCC3CCN3CCCC3=O)c(C)o2)o1 (centres unmarked) | -51.5% |
| Cc1cc(C)c(C#N)c(SCc2nnc(-c3ccccc3)o2)n1 | -0.532% |
| Br.COC(=O)CN1C(C)=Nc2ccc(Br)cc2C1c1ccccc1 (centres unmarked) | -49.1% |
| CCOC(=O)N1CCN(c2ccc(C(=O)CC)cc2F)CC1 | -9.37% |
| COc1cc(Cn2nnc3ccccc32)cc(Br)c1O | 3% |
| CC(=O)N1CCN(c2ccccc2NC(=O)c2cc3ccccc3o2)CC1 | -49.8% |
| O=C(CCNC(=O)C1CCN(S(=O)(=O)c2ccc(F)cc2)CC1)Nc1nccs1 | 15.5% |

| Structure (SMILES) | hERG current change (%, negative = inhibition) at 10uM |
| --- | --- |
| COc1ccc(Nc2c3ccccc3nc3ccccc23)cc1 | -69.6% |
| COc1ccc2c(c1)c(=O)oc1cc(O)ccc12 | 3.99% |
| COc1cc(CN2CC=C(c3ccc(F)cc3)CC2)cc(OC)c1 | -57.3% |
| COc1ccc(/C=C/CN2CCCC(C(=O)c3ccc(OC)c(F)c3)C2)cc1 (centres unmarked) | -94.5% |
| COc1ccc(NC2CCCN(C(=O)C3(C)CCCCC3)C2)cc1OC (centres unmarked) | 11.3% |
| CCn1nnc(NC(=O)c2ccc(-c3ccc(Cl)cc3)o2)n1 | -53.5% |
| O=C(O)CCCNc1cc(N2CCN(C(=O)c3ccco3)CC2)c2noc3c2c1C(=O)c1ccccc1-3 | 19% |
| Nc1cc(Cl)ccc1N1CCOCC1 | -1.57% |
| COc1ccc(COC(=O)C2=C(C)NC(=O)NC2c2ccc(O)c(OC)c2)cc1 (centres unmarked) | -3.97% |
| Cc1ccc(OCC(=O)O/N=C(\N)c2ccccn2)cc1C | -11.3% |
| N#C/C(=C\c1ccc(-c2ccccc2[N+](=O)[O-])o1)C(N)=O | 24.6% |
| CCN1CCCC1CNC(=O)C1CCN(Cc2nc(-c3cccc(Br)c3)oc2C)CC1 (centres unmarked) | -9.4% |
| CCN(CC)CCN(C(=O)C1=COCCO1)c1nc2cc(C)cc(C)c2s1.Cl | -69% |
| N#Cc1cccc(C(c2nnnn2C2CCCC2)N2CCC(Cc3ccccc3)CC2)c1 (centres unmarked) | 8.5% |
| COc1ccc(NC(C)=O)cc1NC(=O)CN1CCN(C(=O)c2ccco2)CC1 | 13.9% |
| CN(C)c1ccc(CNC(=O)CCNS(=O)(=O)c2cc(Br)cnc2N)cc1 | 12% |
| O=C(Nc1ccc(C(=O)O)cc1)/C(=C\c1ccccc1)NC(=O)c1ccc(Br)cc1 | 7.33% |
| COc1ccc(/C=N/NC(=O)C2CC2)c(OC)c1OC | 12.9% |
| COc1ccc(-c2csc(NC(=O)c3ccc(OCC(=O)N4CCOCC4)c(OC)c3)n2)cc1 | -48% |
| C/C=C(\C)C(=O)NCCN1C2=NC[C@H](Cc3ccc(O)cc3)N2C[C@@H]1Cc1ccc(OC)cc1 | -2.89% |
| COc1ccccc1N/C(=N/S(=O)(=O)c1ccc(C)cc1)c1ccccc1 | -31% |
| COCCN(CCOC)S(=O)(=O)c1ccc(C(=O)Nc2nc(C)c(C(C)=O)s2)cc1 | 13% |
| Cc1csc(NC(=O)CCc2c(C)nc3cc(-c4ccc(Cl)cc4)nn3c2C)n1 | -2.4% |
